From PubChem BioAssay AID1814 (Broad Institute, 2009)
About 22,000 (7.3%) of roughly 300,000 compounds were called active. Inconclusive results (about 2%) are left out. Cut-off read from the data, not from the text of the source: active = activity score below about -60%; inconclusive = mostly about -28% to -61%; inactive = positive scores. Many of the other results were omitted from the sample, so actives are more common in it than they were.

Assay: Activators working through SNCA 5'UTR binding (MLPCN) (AID 1814)
Details: alpha-synuclein 5'UTR reporter, activators screen; stronger effect = lower value; tested at 7.5 µM

Row | Structure (SMILES) | activity score
1 | CN(C)CC1Oc2ccccc2OC1(O)c1ccccc1 (stereo not given) | -101% (active)
2 | N#CC1=C(N)Oc2c(c(=O)oc3ccccc23)C1c1ccccc1OC(=O)c1cccs1 (stereo not given) | -63% (active)
3 | CN(C)C(=O)Oc1ccc2c(c1)O/C(=C\c1ccccc1)C2=O | -101% (active)
4 | O=Cc1cn(Cc2ccc(F)cc2Cl)c2ccccc12 | 61.1% (inactive)
5 | c1cc2c(cc1[C@H]1OC[C@H]3[C@@H]1CO[C@@H]3c1ccc3c(c1)OCO3)OCO2 | 72.8% (inactive)
6 | Cc1nc2ccc(N3CCN(C)CC3)cc2nc1C | -72% (active)
7 | CCCCCCCCCCCCn1ccc(=N)cc1 | 104% (inactive)
8 | CCCCCn1c(=O)c(C(=O)Nc2c(C)n(C)n(-c3ccccc3)c2=O)c(O)c2ccccc21 | -108% (active)
9 | O=C(Nc1cccc2ccccc12)N1CCC2(CC1)OCCO2 | -71.1% (active)
10 | C/C(=N/O)c1ccc2ccc3ccccc3c2c1 | -104% (active)
11 | O=C1NC(=O)N(CCc2ccc(F)cc2)C(=O)/C1=C/C=C/c1ccccc1 | -115% (active)
12 | CC(C)(C)c1ccc(OC(=O)N2CCCCC2)cc1 | -192% (active)
13 | COc1cccc(-c2nc3ccc(N4CCN(C)CC4)cc3[nH]2)c1 | 68.9% (inactive)
14 | c1ccc2sc(C3CCCNC3)nc2c1 (stereo not given) | -63% (active)
15 | CCOc1ccc(-c2cc(C)[n+](CCN(CC)CC)c(-c3ccc(OCC)cc3)c2)cc1 | 95.2% (inactive)
